An excerpt weighted towards active compounds, which were near 6% of everything screened.
DRD3 antagonist: antagonists of human D3 dopamine receptor; P35462; 360,000 tested, 2.5% active; max response, negative = inhibition, %; D3R cells, DiscoveRx beta-arrestin luminescence, antagonist mode; active compounds read low; in the data active = max response below about -50%; inconclusive = no clear call, values can overlap the other calls; note: % is set by controls: 0 for no effect and ±100 for the full control effect
Target sequence (P35462 whole entry, looked up): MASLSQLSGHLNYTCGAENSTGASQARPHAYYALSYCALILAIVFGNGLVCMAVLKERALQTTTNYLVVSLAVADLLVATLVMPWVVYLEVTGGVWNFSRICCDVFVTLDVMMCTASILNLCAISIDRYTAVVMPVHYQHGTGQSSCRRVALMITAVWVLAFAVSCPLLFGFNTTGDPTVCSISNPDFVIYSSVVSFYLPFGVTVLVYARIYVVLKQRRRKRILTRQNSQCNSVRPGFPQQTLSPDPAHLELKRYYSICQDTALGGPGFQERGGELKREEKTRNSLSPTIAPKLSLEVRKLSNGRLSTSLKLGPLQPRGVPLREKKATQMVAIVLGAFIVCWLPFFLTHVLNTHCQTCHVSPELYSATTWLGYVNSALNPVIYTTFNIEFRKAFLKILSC
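Cells plated overnight at 1500 cells/well, then exposed to library compounds with dopamine controls for 90 minutes at 37 degrees C. DiscoveRx reagent added for 30–60 minutes at room temperature; luminescence read, quantitative HTS format.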
DRD3 agonist: agonists of human D3 dopamine receptor. P35462. D3R DiscoveRx beta-arrestin cells, luminescence, 90 min. max activation, %. 410,000 tested, 0.58% active. AID 652048; in the data active = max activation above about 30%; note: 0% is about no effect
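Agonist mode: compounds and dopamine controls were applied to plated cells for 90 min at 37 degrees C after an overnight attachment at 1500 cells/well. Luminescent read-out followed 30 - 60 minutes at room temperature with DiscoveRx detection reagent.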
D1 antag: blocks dopamine activation of the human D1 receptor; AID 504652; P21728; 360,000 tested, 3.2% active; activity change, negative = inhibition, % at 10 µM; HEK293 TREx D1 cells, calcium flux, dopamine EC80; active compounds read low; in the data active = activity change below about -30%; note: % is set by controls: 0 for no effect and ±100 for the full control effect
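Cells carrying a force-coupled, tetracycline-inducible human D1 receptor report calcium flux. Each well gets a 10 s baseline, compound with 180 s monitoring, then an EC80 dopamine stimulus with a second 180 s kinetic read.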
D1 ag: human D1 receptor agonism. P21728. HEK293 T-REx D1 cells, calcium flux, agonist mode. activation, % at 2 µM. 360,000 tested, 1% active; in the data active = activation above about 30%; note: 0% is about no effect
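Inducible HEK293 T-REx D1 cells, force-coupled to calcium signalling, were plated at 4000 cells/well with tetracycline and held overnight at 30 C. After no-wash calcium dye loading, compound-evoked calcium rise over 180 s flagged agonists.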
D1 potentiator: enhances dopamine response at the human D1 receptor | P21728 | HEK293 TREx D1 cells, calcium flux, dopamine EC20 potentiation | potentiation, % at 10 µM | 360,000 tested, 0.036% active | AID 504651; in the data active = potentiation above about 30%; note: 0% is about no effect
BCR signal inh: blocks chronic active B-cell receptor signaling | ABC-DLBCL IkBa-CBG/CBR reporter, luminescence ratio, 4 h | Potency, µM (titrated, usually from 46.1 µM), without a hit: at the top dose activity change, negative = inhibition, hits mostly inhibitors | 340,000 tested, 0.05% active | AID 493014; active = well fitted inhibition curve with a large enough effect in the signal ratio, with a control signal flat, not every such curve was filed as active; inconclusive = small, poorly fitted or top-dose-only effect, or effect the other way, or a change in a side signal; the % refers to the signal ratio;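 note: potency is the fitted concentration of half-maximal effect; plate controls were basal doxycycline-induced cells for no effect and cells given 10 µM MG132 for full effect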
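Cell line TMD8 (human ABC DLBCL), stably expressing tet-inducible CBG68-IkBa fusion and CBR; IMDM/0.5% FBS; cpd up to 46 uM; dox induction, 4 h, 37C/5% CO2; dual luminescence; green/red ratio; MG132 control.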
An asterisk follows results filed as active; ? = inconclusive; nt = no result shown.

SMILES | DRD3 antagonist | DRD3 agonist | D1 antag | D1 ag | D1 potentiator | BCR signal inh
COc1ccc(-c2oc3cccnc3c2/C=C/c2ccc(OC)c(OC)c2)cc1 | 2 | 12 | -21 | 2 | -4 | ?
COC(=O)C(O)(c1ccc(NC(=O)c2ccccc2)cc1)C(F)(F)F (stereo not given) | 6 | -1 | -10 | 3 | -9 | 1%
C(CCc1nn[nH]n1)CCc1nn[nH]n1 | 12 | 1 | -37* | 5 | -2 | 4%
Nc1c(C(=O)NCCN2CCOCC2)c2nc3ccccc3nc2n1Cc1ccco1 | -27 | 7 | -42* | 4 | -3 | ?
COc1ccccc1N1CCN(Cc2ccc(F)cc2)CC1 | -82* | -4 | 5 | -1 | -11 | -5%
CN(CCOc1ccc(C=C2C(=O)NC(=O)NC2=O)cc1)c1ccccn1 | ? | -1 | 25 | 6 | -3 | 0%
CCOC(=O)c1cc2cc(OC)ccc2n1C1CCN(Cc2ccccc2)CC1 | -89* | -10 | nt | nt | nt | nt
CC(=O)OC1N=C(c2ccccc2)c2cc(C)ccc2NC1=O (stereo not given) | -22 | -10 | -9 | 2 | -2 | -2%
O=C(Nc1ccc(Cl)cc1)Nc1ccc(Cl)c(Cl)c1 | 12 | 13 | -34* | 12 | -9 | ?
CCN1CCN(S(=O)(=O)c2ccc(Cl)nc2)CC1 | -10 | -11 | -35* | 6 | -4 | -10%
CCCCn1c(O)c(C(CC)=NCCCN(C)C)c(=O)[nH]c1=O | -64* | -5 | -2 | 4 | -5 | 7%
COc1cc(C(O)c2nc3ccccc3s2)cc(OC)c1OC (stereo not given) | 18 | 1 | -8 | 6 | -1 | ?
Oc1cc2c(cc1CN1CCN(c3ccc(F)cc3)CC1)OCO2 | -66* | -24 | -13 | 3 | nt | -14%
CCc1ccc(CN2CCCC(C(=O)c3sccc3C)C2)o1 (stereo not given) | -52* | -22 | 0 | 1 | -4 | 3%
CC1(C)S[C@@H]2[C@H](N)C(=O)N2[C@H]1C(=O)O | nt | 4 | nt | nt | nt | nt
COC(=O)C1=C(c2cccc(OCc3ccccc3)c2)C[C@@H]2CC[C@H]1N2C(=O)NC1CCN(Cc2ccccc2)CC1 | -120* | -49 | 1 | 1 | -3 | ?
BrCCc1ccccc1 | -99* | -92 | nt | 1 | -2 | -2%
COc1ccc(Cl)cc1C(=O)C1CCCN(CCO)C1 (stereo not given) | -50* | -27 | -1 | 1 | -1 | 10%
Clc1cccc(N2CCNCC2)c1Cl | -56* | 7 | -18 | 9 | -9 | 6%
CN1CC(C(=O)c2ccc(F)cc2)C(c2ccc(F)cc2)C1 (stereo not given) | -129* | -13 | 1 | 5 | -8 | 1%
COc1cc(NS(=O)(=O)c2cc(Br)cc3c2N(C(=O)C2CC2)CC3)cc(OC)c1 | nt | 2 | 1 | 3 | -2 | ?
COc1cc(OC)c(OC)cc1CNCCc1cccc(F)c1 | -9 | -2 | 1 | 8 | 8 | 0%
COc1ccc(NC(=O)Nc2ccccc2C(N)=O)cc1 | -3 | 0 | 20 | 1 | -2 | ?
COc1cccc(NP(=O)(Oc2ccccc2)Oc2ccccc2)c1 | -1 | 4 | -2 | 2 | 2 | ?
Cc1cc(Cl)ccc1C(=O)C1CCCN(C2CCSCC2)C1 (stereo not given) | -76* | -25 | 27 | -1 | 3 | 0%
CCN1C[C@]2(COC)[C@H](O)C[C@H](OC)[C@@]34[C@@H]5C[C@@]6(O)[C@H](OC(=O)c7ccccc7)[C@@H]5[C@@](OC(C)=O)([C@@H]([C@H](OC)[C@H]23)[C@@H]14)[C@@H](O)[C@@H]6OC | nt | -16 | nt | nt | nt | nt
COC(=O)[C@@H]1[C@@H](C(=O)OC)C2(c3ccccc3-c3ccccc32)N(c2ccc(Cl)cc2)N1C#N | -76* | -3 | 10 | 5 | -9 | ?
[H+].[H+].[Hg+2].[O-]B([O-])[O-].[c-]1ccccc1 | nt | -9 | nt | nt | nt | nt
O=C(NCc1ccc2c(c1)OCO2)c1nc(S(=O)(=O)Cc2ccccc2)ncc1Cl | -66* | -30 | -28 | 1 | -5 | ?
N#CC(C#N)=Cc1ccc(O)c(O)c1 | 32 | 7 | -3 | 2 | 6 | 6%

Assay outcomes: PubChem BioAssay, National Center for Advancing Translational Sciences (NCATS)
